# High-throughput results (PubChem BioAssay)
# The list is not random: actives were taken first. Their share in the collection is about 5.7%.
# Cdc25B inh – human M-phase inducer phosphatase 2 inhibition. recombinant Cdc25B, OMFP fluorescence Ex485/Em525. inhibition, %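 (compounds tested at 10 µM final in the well)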. 65,000 tested, 0.1% active. AID 368; in the data active = inhibition above about 50%
# Abs 340nm – compound absorbs light at 340 nm; fold change at 10 µM; compound absorbance at 340 nm, fold over control; 65,000 tested, under 10 active;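 active = at 10 µM dose, initial 340 nm absorbance at least 2 fold that of control wells; inactive = change under 2 fold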;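 also: initial absorbance extrapolated from kinetic A340 decline of NADH oxidation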
# Hsp90 block – displaces geldanamycin probe from tumor Hsp90; NCI-N417 lysate Hsp90, Cy3B-geldanamycin FP displacement; 64,000 tested, 0.35% active; inhibition, % at 30 µM;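 active = inhibition above 50%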
# NADH coupling – inhibitors of enzymes used to reach an NAD/NADH endpoint; coupled PK/LDH NADH assays, four targets; IC50, µM (titrated, usually from 10 µM); 65,000 tested, 0.02% active;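 active = single-dose screening hits from any of four coupled enzyme assays that gave an IC50 when retested across doses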;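 also: the DPM-DC format reads NADH fluorescence rather than 340 nm absorbance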
# Autofluor 339 – intrinsic fluorescence of library compounds, ex339/em460 – biochemical, MLSMR library, data from DPM-DC assay, artefact control, profiling panel; compound autofluorescence, ex339/em460 nm, NADH buffer; active compounds read high; 1 = no-compound wells, NADH background; fluorescence fold increase at 10 µM; 65,000 tested, 5.5% active; AID 709;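 active = at 10 µM, mean starting fluorescence two-fold or more over control wells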;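 also: signal is the first read of a kinetic run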
# MKP-1 inh – blocks human MKP-1 phosphatase activity | AID 374 | P28562 | recombinant MKP-1, OMFP hydrolysis fluorescence | inhibition, %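 (compounds tested at a single concentration somewhere between 10 and 100 µM)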 | 65,000 tested, 0.15% active;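 active = inhibition above about 50%, limit read from the data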
# Target sequence (P28562 whole entry, looked up): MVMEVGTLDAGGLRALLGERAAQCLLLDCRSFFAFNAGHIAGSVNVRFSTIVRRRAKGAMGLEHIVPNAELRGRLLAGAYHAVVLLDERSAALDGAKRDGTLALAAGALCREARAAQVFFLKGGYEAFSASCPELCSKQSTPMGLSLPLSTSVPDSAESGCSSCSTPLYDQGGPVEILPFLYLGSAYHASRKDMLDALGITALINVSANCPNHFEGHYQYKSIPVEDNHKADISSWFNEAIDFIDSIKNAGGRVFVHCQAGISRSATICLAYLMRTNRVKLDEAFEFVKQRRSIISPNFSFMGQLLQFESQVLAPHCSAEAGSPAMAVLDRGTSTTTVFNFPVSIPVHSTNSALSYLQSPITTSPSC
# Numbers stand for hits; 0 = inactive; - = no result shown.
SMILES,Cdc25B inh,Abs 340nm,Hsp90 block,NADH coupling,Autofluor 339,MKP-1 inh
CCc1c(-c2ccccc2)nc2nc(C)c(C)nn12,0,0,0,0,2.1,0
N#Cc1nc(-c2ccco2)oc1NCCc1ccccc1,0,0,0,0,2.1,0
Cc1cccn2c(=O)c3cc(C(=O)N(C)C)n(C)c3nc12,0,0,0,0,4.93,0
Cc1nnc(SCc2nc3ccccc3[nH]2)s1,0,0,0,0,0,0
O=C(COc1ccccc1)Nc1ccc(Cl)c(-c2nc3ncccc3o2)c1,0,0,0,0,0,0
O=c1c2ccccc2nc(-c2ccccc2)n1CCN1CCOCC1,0,0,0,0,0,0
CCOC(=O)N1CCC(NC2CCCCCCC2)CC1,0,0,0,0,0,0
Cc1ccc(-c2ccc(CCC(=O)O)n2NC(=O)c2ccco2)cc1,0,0,0,0,0,0
CC(C)n1c(Nc2ccccc2)nc2ccccc21,0,0,0,0,0,0
CC(C)Cn1c(-c2cccs2)nc2nc3ccccc3nc21,0,0,0,0,3.9,0
CCOc1ccc(-c2nc(C#N)c(N3CCN(CC)CC3)o2)cc1,0,0,0,0,2.4,0
COC(=O)c1c(NC(=O)c2cccs2)sc2c1CCC(C)C2 (configuration not stated),0,0,0,0,3.1,0
CN(C)c1ccc(-c2nn3c(-c4ccncc4)nnc3s2)cc1,0,0,0,0,0,0
Cc1ccc2nc3c(cc(C#N)c(=O)n3-c3nccs3)c(=O)n2c1,0,0,0,0,3.8,0
COc1ccc(NCc2cc3ccccc3[nH]c2=O)cc1,0,0,0,0,0,0
Cc1cc(=O)oc2n[nH]c(-c3ccccc3)c12,0,0,0,0,0,0
Cc1nn2cc(-c3ccc(N)cc3)nc2s1,0,0,0,0,0,0
CCc1ccc(-c2cn3nc(C)c(C)nc3n2)cc1,0,0,0,0,2.3,0
CN1C(=O)c2oc3ccc(Br)cc3c(=O)c2C1c1ccncc1 (configuration not stated),0,0,0,0,0,0
CCN(C(=O)c1cn(C)c(=O)c2cc(OC)c(OC)cc12)c1cc(OC)ccc1OC,0,0,0,0,0,0
Cc1csc2ncc(C(=O)Nc3ccccc3Cl)c(=O)n12,0,0,0,0,2,0
Cc1cc(N)c(-n2cc3c(=O)n(C)c(=O)n(C)c3c2)cc1C,0,0,0,0,2.7,0
COCc1cc(=O)n2[nH]c(-c3cccc(Br)c3)cc2n1,0,0,0,0,0,0
CC(CNC(=O)c1cncc(O)c1)NC(=O)c1cncc(O)c1 (configuration not stated),0,0,0,0,0,0
Cc1nc(SCC(=O)CC(=O)OC(C)C)c(C#N)c(C)c1C,0,0,0,0,0,0
SMILES,Cdc25B inh,Abs 340nm,Hsp90 block,NADH coupling,Autofluor 339,MKP-1 inh
CCc1ccccc1NC(=O)CN1C(=O)C2CCCN2c2ncc(Cl)cc21 (configuration not stated),0,0,0,0,0,0
CCOC(=O)c1cn(CC)c2cc(N3CCOCC3)c(F)cc2c1=O,0,0,0,0,2.27,0
COc1ccc(-c2cc(C(F)(F)F)n3nc(C(=O)NCc4ccco4)cc3n2)cc1,0,0,0,0,2.2,0
Cc1cc(C)cc(Nc2ccc(C(=O)O)cc2N)c1,0,0,0,0,2.9,0
Cc1cc(=O)oc2cc(OCc3nnc(-c4ccccc4Br)o3)ccc12,0,0,0,0,4.5,0
O=C(NC1=NCCS1)c1ccc(-c2ccc(Cl)cc2)o1,0,0,0,0,2.1,0
O=C(Cc1cccs1)N(Cc1ccco1)C1(C(=O)NC2CCCC2)CCCCC1,0,0,-,0,0,0
CC1=C(C(=O)N2CCOCC2)C(c2ccsc2)C2=C(CCCC2=O)N1 (configuration not stated),0,0,0,0,2.9,0
CCNC(=O)c1cc2c(=O)n3cccc(C)c3nc2n(CCc2ccccc2)c1=N,0,0,0,0,2.3,0
CN(CC(=O)N1CC=C(c2ccccc2)CC1)S(=O)(=O)c1cnc[nH]1,0,0,0,0,0,0
CCOC(=O)N1CCC(NC(=O)C2CCN(c3ccc(N4CCOCC4)nn3)CC2)CC1,0,0,0,0,4.9,0
COc1cccc(-c2nnc(Nc3nc4c(F)cccc4s3)o2)c1,0,0,0,0,4.9,0
O=c1[nH]c2cc(C(F)(F)F)ccc2n1-c1cc(C(F)(F)F)ccc1O,-,-,59,-,-,-
CC(C)Oc1ccc(-c2nn(-c3ccccc3)cc2/C=c2\sc3ncnn3c2=O)cc1,0,0,0,0,3,0
Cc1cccn2c(=O)c(C=Nc3ccccc3)c(NCCO)nc12,0,0,0,0,2.4,0
O=C(NCc1ccco1)c1cc2nc(-c3ccc4c(c3)OCO4)cc(C(F)(F)F)n2n1,0,0,0,0,3.7,0
Cc1cc(-c2ccccc2)nc(N2CCN(c3ccccn3)CC2)n1,0,0,0,0,0,0
O=C(Nc1ccc2nn(-c3ccccc3)nc2c1)c1cccnc1,0,0,0,0,0,0
CCC1Oc2ccccc2N(CC(=O)Nc2ccc(OC)cc2OC)C1=O (configuration not stated),0,0,0,0,0,0
c1ccc(Cn2c(-c3cccs3)nc3nc4ccccc4nc32)cc1,0,0,0,0,3.7,0
N/C(=N\S(=O)(=O)c1ccc(Cl)s1)c1ccccc1,0,0,0,0,0,0
CC1CCc2nc(N)c(C#N)c(-c3ccncc3)c2C1 (configuration not stated),0,0,0,0,3.8,0
Cc1cc(-c2nc3ccccc3o2)c2ccccc2n1,0,0,0,0,0,0
O=C(C1CCN(c2ccc(N3CCOCC3)nn2)CC1)N1CCc2ccccc2C1,0,0,0,0,4.7,0
Cc1ccc(-c2nc3ccccc3n3nnnc23)cc1,0,0,0,0,3.8,0
SMILES,Cdc25B inh,Abs 340nm,Hsp90 block,NADH coupling,Autofluor 339,MKP-1 inh
COc1ccc(-n2nc3ccc(NS(C)(=O)=O)cc3n2)cc1Cl,0,0,0,0,3.8,0
CC(=O)Nc1nonc1-c1nc2ccccc2n1Cc1nnc(C)o1,0,0,0,0,0,0
CCc1ccccc1NC(=O)c1cc(C2CC2)on1,0,0,0,0,0,0
N#Cc1nc(-c2cccs2)oc1NCCc1ccccc1,0,0,0,0,2.5,0
Cc1ccc(S(=O)(=O)c2c(N)n(NC(=O)c3ccco3)c3nc4ccccc4nc23)cc1,0,0,0,0,3.8,0
Cc1cccn2c(=O)c3cc(C(=O)NCCCN4CCCC4=O)n(C)c3nc12,0,0,0,0,4.98,0
CCOC(=O)c1cccc(NC(=O)CN(c2ccc(C)cc2)S(=O)(=O)c2c(C)n[nH]c2C)c1,0,0,0,0,0,0
